Wnt bcat act – activators of Wnt/beta-catenin signaling; 1.2% of 300,000 active; activation, % at 9.35 µM; Wnt/beta-catenin reporter cell assay, activator, plate reader; in the data active means activation above about 30%, passing the limit was not always enough
AF4-AF9 inh – inhibitors of human MLL-AF4/AF9 interaction; P42568; inhibition, % at 10 µM; 0.47% of 350,000 active; AlphaScreen, biotin-AF4 peptide binding to FLAG-AF9;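 active means every replicate reaching a set inhibition limit, whatever the replicate mean, cut at about 25% in these data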
FGF22 binding – shifts melting point of recombinant human FGF22 | Q9HCT0 | 1.5% of 340,000 active | activity (Tm shift, normalised), % at 9.99 µM | recombinant FGF22 thermal shift, SYPRO orange fluorescence; percent of sucrose octasulfate shift, DMSO zero;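 active means mean Tm shift, scaled 0 neutral to 100 positive control, at about 1.3% or above, every replicate too, limit read from the data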
Target sequence (Q9HCT0 whole entry, looked up): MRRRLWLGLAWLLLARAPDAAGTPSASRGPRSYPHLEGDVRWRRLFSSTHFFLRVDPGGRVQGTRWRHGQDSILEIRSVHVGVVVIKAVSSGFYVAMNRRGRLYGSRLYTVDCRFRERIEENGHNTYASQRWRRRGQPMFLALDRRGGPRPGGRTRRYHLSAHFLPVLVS
esBAF inh – inhibitors of esBAF chromatin remodeling in mouse ES cells; Bmi1-luciferase knock-in reporter, 24 h; 100% = twice the neutral-well signal; 2% of 350,000 active; reporter increase, % at 12.5 µM; in the data active means activation above about 40%;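 further: a rise in the Bmi1 reporter signal indicates esBAF inhibition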
SMARCA2 act – SMARCA2 function activation, primary screen | MG213 cells, MMTV-luciferase reporter, dexamethasone, overnight | activation, % at 9.1 µM | 1% of 370,000 active; in the data active means activation above about 7.8%
MITF TRPM1 HTS – increases MITF-driven TRPM1 promoter luciferase signal; SK-MEL-5 TRPM1-promoter luciferase, 24 h; % of positive control, neutral wells = 0; activation, % at 12.5 µM; 0.75% of 300,000 active;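 active means mean activation of at least 80% with every replicate also reaching 80%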
Hits are given with their value; n = inactive; u = inconclusive; x = no result shown; ! = repeats disagree. Most compounds without a hit are left out; they make up all but 4.3% or so of the library.

SMILES | Wnt bcat act | AF4-AF9 inh | FGF22 binding | esBAF inh | SMARCA2 act | MITF TRPM1 HTS
CCn1cc(CN2CCN(Cc3ccsc3)C(CCO)C2)cn1 (stereo unspecified) | n | n | 44 | x | n | n
CC(C)CC#Cc1cnc2c(c1)C(=O)N([C@@H](C)CO)C[C@@H](C)[C@@H](CN(C)C(=O)Cc1cccnc1)O2 | x | n | n | n | x | x
COCCn1c(C)cc(/C=C2\NC(=S)N(C)C2=O)c1C | n | n | n | x | n | n
O=C(C1CCC1)N1CC2(C1)[C@H](c1ccccc1)[C@H](CO)N2C(=O)c1ccccn1 | x | n | n | x | x | x
COc1ccc(C(=O)N2C[C@@H]3[C@H](c4ccccc42)[C@@H](CO)N3Cc2ccc3c(c2)OCO3)cc1 | x | n | n | n | x | x
Cc1ccc(C(=O)/C=C/Nc2cccc([N+](=O)[O-])c2)o1 | x | x | x | x | n | 85
CC(C)N1CCC(N2CCN(C3CCCCCC3)CC2CCO)CC1 (stereo unspecified) | n | n | 43 | x | n | n
c1ccc(CSc2nc3ncncc3[nH]2)cc1 | n | n | n | x | n | n
CNC[C@H]1Oc2c(NS(=O)(=O)c3ccc(F)cc3)cccc2C(=O)N([C@H](C)CO)C[C@H]1C | x | n | n | n | x | x
COc1ccc(S(=O)(=O)Nc2ccc3c(c2)C(=O)N([C@H](C)CO)C[C@H](C)[C@H](CN(C)Cc2ccncc2)OCCCC[C@H](C)O3)cc1 | x | n | n | n | x | x
COc1cc2c3nnc(-c4ccc(F)cc4)c-3cn(Cc3ccccc3F)c2cc1OC | n | n | n | x | n | n
O=C(Nc1ccc(S(=O)(=O)Nc2ncccn2)cc1)c1ccc(F)c(S(=O)(=O)N2CCOCC2)c1 | n | n | n | n | n | n
COc1ccc(S(=O)(=O)N(C)C[C@@H]2Oc3ccc(NC(=O)Nc4ccc(F)cc4)cc3CC(=O)N([C@@H](C)CO)C[C@H]2C)cc1 | x | x | n | n | x | x
CN(C)c1ccc(C(=O)Nc2cccc(S(=O)(=O)NC3=NCCCCC3)c2)cc1 | n | n | n | 61.8 | n | n
CN(C)c1ccc(NC(=O)C(=O)C2C(=O)Nc3ccccc32)cc1 (stereo unspecified) | 44 | n | n | n | n | n
CCC(=O)N1CCN(c2nc3ccc(Br)cc3s2)CC1 | n | n | n | 74.8 | n | n
O=C(NC(=S)NC1CCS(=O)(=O)C1)c1ccccc1 (stereo unspecified) | n | n | n | x | n | n
Cc1ccc(C(=O)Nc2nc(-c3ccc4c(c3)OCCO4)cs2)o1 | n | n | n | n | n | x
C[C@H]1CN([C@@H](C)CO)C(=O)c2cccc(NC(=O)c3ccc(-c4nccs4)cc3)c2O[C@H]1CN(C)S(=O)(=O)c1cccs1 | x | n | n | n | x | x
O=C1CC(C(=O)Nc2cccc(F)c2)n2ncnc2N1 (stereo unspecified) | n | n | 43 | n | n | n
C[C@H](CO)N1C[C@H](C)[C@@H](CN(C)C(=O)CCC(F)(F)F)OCc2ccccc2-c2ccccc2C1=O | x | x | x | n | x | x
CC1(C)Cc2c(sc(NC(=O)Nc3ccccc3)c2C(N)=O)CO1 | n | n | x | 54.7 | n | x
CCCCN(CC)CCCNC(=O)c1cn(CC)c2ccc(S(=O)(=O)N3CCc4ccccc4C3)cc2c1=O | n | n | 43 | x | n | n
COc1ccccc1-n1c(N)c(C(N)=O)sc1=S | n | x | x | x | n | n
CCOC(=O)Nc1nnc(-c2ccc(OC)cc2)s1 | x | x | x | 79.1 | n | n
SMILES | Wnt bcat act | AF4-AF9 inh | FGF22 binding | esBAF inh | SMARCA2 act | MITF TRPM1 HTS
C[C@H](CO)N1C[C@H](C)[C@H](CN(C)C(=O)Nc2ccc(C(F)(F)F)cc2)Oc2ncc(C#C[C@@H](C)O)cc2C1=O | x | n | n | n | x | x
O=C(Nc1nc(-c2ccco2)cs1)c1ccccc1 | x | x | x | n | n | u
C[C@@H]1CCCCO[C@@H](CN(C)Cc2ccccc2)[C@H](C)CN([C@H](C)CO)C(=O)c2cc(NC(=O)c3ccncc3)ccc2O1 | x | n | n | n | x | x
NS(=O)(=O)c1ccc(NC(=O)C(Sc2ccccc2)c2ccccc2)cc1 (stereo unspecified) | n | n | 1.4 | n | n | n
COc1ccc(OCc2cc(C(=O)N(C)Cc3cnccn3)no2)c(Cl)c1 | n | n | n | x | n | n
CC=Cc1ccc2n(c1=O)C[C@@H]1[C@@H](CO)[C@H](C(=O)NC3Cc4ccccc4C3)N(CC3CC3)[C@H]21 (mixture of isomers) | x | n | n | n | x | x
COc1ccc(C(=O)c2c[nH]c(C(=O)NCCCn3ccnc3)c2)cc1 | 40 | n | n | n | n | n
Cc1ccc(Sc2ccc(CN3CCCC3)cc2[N+](=O)[O-])cc1 | n | 31 | n | n | n | n
N#CCCn1cc(C(=O)NCc2ccccc2)c(-c2cccs2)n1 | n | n | 43 | n | n | n
Cc1nc2ccc3nc(NC(=O)C4COc5ccccc5O4)sc3c2s1 (stereo unspecified) | n | 48 | n | n | n | x
COc1ccccc1-c1noc(-c2ccco2)n1 | n | x | x | n | n | 89.9
Cc1ccc(-n2c(C)nc3oc4ccccc4c(=O)c3c2=O)cc1 | u | x | x | 56 | n | n
CN(C)CCNc1c2c(nc3ccccc13)CCC2 | n | n | n | n | n | n

Screening data as filed in PubChem BioAssay.
